Source: PubChem
Chronic BCR inh – qHTS Assay to Find Inhibitors of Chronic Active B-Cell Receptor Signaling | 340,000 compounds, 0.05% hits | ABC-DLBCL IkBa-CBG/CBR reporter, luminescence ratio, 4 h | Potency, µM (series often up to 46.1 µM), for inactives: at the top dose activity change, negative = inhibition, usual class: inhibitors; active means well fitted inhibition curve with a large enough effect in the signal ratio, with a control signal flat, not every such curve was filed as active; inconclusive means small, poorly fitted or top-dose-only effect, or effect the other way, or a change in a side signal; the % refers to the signal ratio;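 further: potency means the concentration at half of the fitted maximal effect; plate controls were basal doxycycline-induced cells for no effect and cells given 10 µM MG132 for full effect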
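Doxycycline induced both beetle luciferases in TMD8 lymphoma cells; IKK-driven degradation limits the IkappaBalpha-fused green signal, while red luminescence normalises for cell number and nonspecific effects. Compounds tested up to 46 uM, 4 hrs.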
Pin1 inh – qHTS Assay to Find Inhibitors of Pin1; Peptidyl-prolyl cis-trans isomerase NIMA-interacting 1 (Homo sapiens), Q13526; Pin1 FP peptide displacement, HiFluor488, 10 min; Potency, µM (top dose mostly 115 µM), for inactives: top-dose activity, negative = inhibition, usual class: inhibitors; 390,000 compounds, 0.009% hits; active means well fitted inhibition curve with a large enough effect in the polarisation, with a control signal flat, not every such curve was filed as active; inconclusive means small, poorly fitted or top-dose-only effect, or effect the other way, or a change in a side signal; inactive means no such curve, though single readings can be large or run the other way; the % refers to the polarisation; further: potency means the concentration at half of the fitted maximal effect
Target sequence (Q13526 whole entry, looked up): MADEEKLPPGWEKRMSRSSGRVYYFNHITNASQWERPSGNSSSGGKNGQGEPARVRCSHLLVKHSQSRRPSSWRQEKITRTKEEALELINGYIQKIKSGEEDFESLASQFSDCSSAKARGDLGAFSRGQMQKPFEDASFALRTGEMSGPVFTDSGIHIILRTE
PI4K2A block – qHTS for small molecular inhibitors of PI4K2A. purified PI4K2A, ADP-Glo luminescence, 1 h; active compounds read low. AID 1346378, 2018. Phosphatidylinositol 4-kinase type 2-alpha (Homo sapiens), Q9BTU6. activity change, negative = inhibition, % at 76.9 µM. 420,000 compounds, 0.13% hits; in the data active means activity change below about -50%; inconclusive means mostly about -30% to -49%;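 further: -100% = wells without enzyme as full effect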
Target sequence (Q9BTU6 whole entry, looked up): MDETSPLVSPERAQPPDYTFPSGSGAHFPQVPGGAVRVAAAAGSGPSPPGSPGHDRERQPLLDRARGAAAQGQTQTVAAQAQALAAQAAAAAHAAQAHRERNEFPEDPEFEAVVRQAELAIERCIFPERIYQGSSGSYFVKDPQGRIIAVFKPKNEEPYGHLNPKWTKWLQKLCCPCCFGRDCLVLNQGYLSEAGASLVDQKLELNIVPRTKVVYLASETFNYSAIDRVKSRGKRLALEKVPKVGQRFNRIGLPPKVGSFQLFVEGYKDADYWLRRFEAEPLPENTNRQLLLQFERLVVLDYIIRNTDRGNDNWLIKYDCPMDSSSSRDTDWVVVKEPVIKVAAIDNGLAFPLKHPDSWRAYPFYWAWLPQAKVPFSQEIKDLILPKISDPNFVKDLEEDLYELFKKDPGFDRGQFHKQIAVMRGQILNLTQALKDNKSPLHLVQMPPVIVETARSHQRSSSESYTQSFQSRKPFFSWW
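In this quantitative HTS, ADP production by PI4K2A was quantified luminescently after 1 h at ambient temperature; 100 microM adenosine served as plate-quality control.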
Tb PGK inh – qHTS Assay to Find Inhibitors of Phosphoglycerate Kinase | Phosphoglycerate kinase, glycosomal (Trypanosoma brucei brucei), P07378 | PGK/GAPDH coupled, Kinase-Glo luminescence, 60 min | Potency, µM (titrated, usually from 57.5 µM), without a hit: at the highest dose activity change, negative = inhibition, usual class: inhibitors | 380,000 compounds, 0.043% hits | AID 602233, 2012; further: potency means the concentration at half of the fitted maximal effect; nearly all actives have a fitted effect of over 60% in size
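Recombinant glycosomal PGK reaction used 1,3-bisphosphoglycerate generated in-well by GAPDH (100nM final) in 100mM TEA pH 7.6, 5mM MgCl2, 0.01% Tween-20. After 60 minutes at room temperature, ATP was read by Kinase-Glo Plus luminescence end-point.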
Tb PFK block – qHTS Assay to Find Inhibitors of T. brucei phosphofructokinase; ATP-dependent 6-phosphofructokinase (Trypanosoma brucei brucei), O15648; T. brucei PFK, ADP-Glo luminescence; Potency, µM (highest dose often 57.5 µM), inactives show at the highest dose activity, negative = inhibition, hits mostly inhibitors; 330,000 compounds, 0.17% hits; AID 485367, 2010;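 further: potency means the concentration at half of the fitted maximal effect; 0% = uninhibited 1x PFK enzyme wells and -100% = no-enzyme wells; nearly all actives have a fitted effect of over 60% in size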
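Compounds were pin-transferred as a titration series up to 57 uM into substrate buffer (0.5 mM F6P, 0.1 mM ATP, pH 8.0), then 1.25 nM PFK was added and reactions ran 45 min before ADP-Glo detection.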
An asterisk follows results filed as active; i = inactive; u = inconclusive; x = no result given; ! = not active in a repeat. This is a sample that favours compounds with a hit; in the whole collection about 0.34% have one here. Unless noted, the call rests on the fitted dose curve; in most records, active means well fitted curve in the direction sought with a large enough effect; inconclusive means small, poorly fitted or top-dose-only effect, or another doubt; inactive means no such curve, though single readings can be large; an effect the other way counts as inactive or inconclusive. Unless noted, on the % scale 0 is the no-effect control and ±100 the full control effect.

SMILES | Chronic BCR inh | Pin1 inh | PI4K2A block | Tb PGK inh | Tb PFK block
CCNC(=S)N/N=C(\C)c1ccc(Cl)s1 | u | -5% | -19 | 3% | 1%
Cc1ccc([S+](=O)([O-])Nc2nn3c(=O)c4ccccc4nc3s2)cc1C | x | 0% | x | x | x
CCOc1ccc(NC(=O)Nc2cc(C(C)C)c(O)cc2C)cc1 | -13% | -4% | 0 | 4% | -5%
CCN(CC)c1ccc(/C=C(\C#N)c2ccccn2)cc1 | u | u | -9 | i | 2%
CCN1CCN(Cc2ccc(NC(=O)c3ccc(C)c(NC(=O)N4CCNC4=O)c3)cc2C(F)(F)F)CC1 | u | 1% | -17 | 25µM*! | 0%
OCc1ccnc2c(O)cccc12 | 6.3µM* | u | u | 0% | 2%
CC1OC(CC(=O)O)CC2=C1C(=O)c1c(O)cccc1C2=O (centres undefined) | x | x | -59* | -8% | x
O=C(O)c1cccc(N2C(=O)c3cc([N+](=O)[O-])cc4cc([N+](=O)[O-])cc(c34)C2=O)c1 | u | x | -67* | 25µM* | -12%
Cc1nc(C2COc3ccccc3O2)sc1C(=O)O (centres undefined) | u | -3% | -63* | -23% | 0%
NC(=O)c1ccnc2c(O)cccc12 | u | -2% | -19 | 7% | -9%
O=C(O)C1Nc2c(Cl)cc(Cl)cc2C2C=CCC12 (centres undefined) | 0% | u | -12 | 25µM* | u
COc1ccc(-c2nc3ccc(Cl)cc3c(=O)n2Cc2ccccc2)cc1COc1ccc(NC(C)=O)cc1 | x | -4% | x | x | x
CCOC(=O)Cc1csc(NC(=O)c2ccoc2C)n1 | u | -1% | -50* | -17% | -9%
COC(=O)c1ccc(NC(=O)C(=O)c2cccn2C)cc1 | u | 2% | -82* | -6% | -24%
COc1ccccc1N1CCN(CCN(C(=O)C2CCCCC2)c2ccccn2)CC1 | 11% | -3% | -65*! | 9% | 2%
COc1cc(Cn2ncc3c4sc(C)cc4n(C)c3c2=O)cc(OC)c1 | x | 1% | x | x | x
COc1ccc(-c2nn(C)c(=O)c3ccccc23)cc1CNS(C)(=O)=O | 18µM* | -9% | 3 | -2% | 3%
O/N=C1/CC/C(=N\O)c2nn(-c3ccccc3)nc21 | 5.8µM* | 7% | -6 | -6% | -4%
NC(=S)N/N=C/c1ccc(-c2ccccc2)o1 | u | 5% | -2 | 1% | 1%
COc1ccc(/C=N/Nc2nncn2N)cc1Br | u | 0% | -54* | -11% | 0%
O=C(O)c1nn(-c2ccccc2)nc1-c1nn(-c2ccccc2)nc1C(=O)O | 10% | u | -9 | -5% | u
CCN(CC)c1ccc(Nc2cc3n(c(=O)n2)CCc2cc(OC)c(OC)cc2-3)cc1 | 11µM* | 5% | 4 | 7% | 0%
CS(=O)(=O)N1CCN(c2nc(-c3ccc(Br)cc3)cs2)CC1 | x | -3% | x | x | x
O=C(O)c1cccc(N2C(=O)c3cccc4cccc(c34)C2=O)c1 | 1% | -2% | 4 | -3% | 6%
O=S(=O)(c1cccc(O)c1)N1CCN(S(=O)(=O)c2c(F)cccc2F)CC1 | x | -6% | x | x | x
SMILES | Chronic BCR inh | Pin1 inh | PI4K2A block | Tb PGK inh | Tb PFK block
CC(=O)c1cccc(NC(=O)c2ccc(OC3CSC3)cc2)c1 | 22% | 1% | 5 | 1% | 1%
NC(=O)C1CCN(c2ncc(-c3cccc(N4CCOCC4)c3)s2)CC1 | x | -3% | x | x | x
Cc1cccc(NC(=O)c2ccc(OC3CSC3)cc2)c1 | u | -4% | -50* | -21% | -5%
CCOc1ccc(NC(=O)Nc2cc(C)ccc2F)cc1 | u | -2% | -64* | -27% | -10%
O=C(O)C1Nc2ccc(Br)cc2C2C=CCC12 (centres undefined) | 2% | x | -9 | 32µM* | u
COc1ccc(-c2nn(C)c(=O)c3ccccc23)cc1NS(C)(=O)=O | u | -5% | -3 | -5% | 4%
O=C(Oc1c(CN2CCOCC2)cc(Cl)c2cccnc12)c1ccccc1F | 3.5µM* | -9% | -15 | -6% | 0%
O=C1c2cccc(O)c2C(=O)c2c(O)cccc21 | 0% | x | -2 | x | 0%
Cc1ccc(-c2ccc(/C=N/NC(N)=S)o2)cc1 | 22µM* | 1% | -4 | i | 2%
CNC(=S)N/N=C(\C)c1ccc(Cl)s1 | 16µM* | -7% | -2 | 12% | 6%
N#C/C(=C\c1ccc(C(=O)O)cc1)c1ccccn1 | -15% | -8% | -65* | -19% | 0%
CCOC(=O)Cc1csc(NC(=O)c2c(C)noc2C)n1 | x | 8% | 1 | 4% | x
O=C(Nc1ccccc1)C1CCN(c2nc(-c3ccc(Br)cc3)cs2)CC1 | x | 32% | x | x | x
O=C(O)C1Nc2c(Cl)cc(Cl)c(Cl)c2C2C=CCC12 (centres undefined) | x | x | -6 | u | x
CN(C)c1cccc(-c2ncc(F)c(N3CCC(C(N)=O)CC3)n2)c1 | x | -1% | x | x | x
COc1ccccc1N1CCN(CC(C)N(C(=O)C2CCCCC2)c2ccccn2)CC1 (centres undefined) | -5% | 9% | 3 | -3% | -2%
O=c1ccc(NS(=O)(=O)c2ccc(Cl)cc2)cn1Cc1ccc(Cl)c(Cl)c1 | u | 8% | -59* | -6% | -1%
CCOC(=O)Cc1csc(NC(=O)c2cccs2)n1 | u | -8% | -84* | -3% | 6%
CCOC(=O)Cc1csc(NC(=O)c2ccc(Br)s2)n1 | -1% | x | x | x | 1%
O=C(Oc1c(CN2CCOCC2)cc(Cl)c2cccnc12)c1ccccc1 | u | -7% | -8 | -8% | -2%
N=c1c2c(ccn1-c1ccccc1)Oc1ccc3ccccc3c1C2c1ccccc1 (centres undefined) | x | 42% | x | x | x
COC(=O)c1nn(-c2ccc3c(c2)CCN3C(C)=O)cc1O | -8% | 0% | -85* | u | u
CN(Cc1nccs1)c1ncnc2ccc(-c3ccc4c(c3)OCO4)cc12 | x | -1% | x | x | x
Cc1ccc(-n2nnc(-c3nccn3C)n2)cc1 | u | 1% | -53* | u | -25%
COc1cc2c(cc1OC)-c1cc(NC3CCCC3)nc(=O)n1CC2 | 16µM* | 5% | -3 | -4% | -2%
CC1(C)N=C(Nc2nc3ccccc3o2)NC2=C1C(=O)CCC2 | x | -10% | x | x | x
